High-throughput results: PubChem BioAssay, University of Kansas High Throughput Screening Laboratory
mHTT-CaM PPI inh: disrupts binding of mutant huntingtin to calmodulin; AID 1671202; 3.6% of 190,000 active; P42858; AlphaScreen His-mHTT/GST-CaM binding, luminescence; inhibition, % at 15 µM;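 note: 0% = both proteins with DMSO and 100% = one protein alone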
Pf apPOL block: Pf-apPOL DNA polymerase inhibition | Recombinant Pf-apPOL, molecular beacon fluorescence, 1.5 h | inhibition, % at 10 µM | 0.25% of 210,000 active
The depositor's hits bear a star; i = inactive; nt = no result given; + = active, no number. A selection: hits, their analogues and other compounds. The true share with any hit is near 3.6%. Cut-off read from the data, not from the text of the source: active = inhibition above about 50%; inactive = the rest.

SMILES	mHTT-CaM PPI inh	Pf apPOL block
CN1CCC2(CC1)N=C(c1ccccc1O)CC(c1ccccc1O)N2 (stereo not drawn)	28	0
O=C(NCC1(O)CCc2ccccc21)C(=O)Nc1ccc2c(c1)OCCO2 (stereo not drawn)	-9	-3
CSc1ccc(C2Nc3ccccc3C(=O)N2c2ccc(C)cc2)cc1 (stereo not drawn)	-2	-2
COc1cccc(NC(=O)CSc2nc3n[nH]c(C)c3c(=N)n2-c2ccc(C)cc2)c1	57*	0
CCCNC(=O)C1CCN(c2nc3ccc(-c4cccs4)nc3s2)CC1	9	0
COc1ccc(NC(=O)c2ccccc2C)c(OC)c1	-2	0
O=C(c1cccn2c(=O)c3cc(Cl)ccc3nc12)N1CCN(c2ccc(Cl)cc2)CC1	-422	2
O=C(CN1CCN(c2ccc(Cl)cc2)CC1)Nc1cc(C(F)(F)F)ccc1Cl	0	1
Cc1ccc2c(NC(=O)Cc3csc(-n4cccc4)n3)cccc2n1	-10	-8
N/C(=N\OC(=O)Oc1ccccc1)c1ccncc1	i	-9
COc1ccc(OC)c(S(=O)(=O)NCCNc2ccc(Nc3cccc(C)n3)nn2)c1	0	-6
CC1CCCN(c2ccc(-c3noc(CN4CCc5ccccc5C4)n3)cn2)C1 (stereo not drawn)	0	-5
Cc1ccc(NCC(O)Cn2c(C)c(C)c3ccccc32)cc1 (stereo not drawn)	45	0
Cc1ccc(S(=O)(=O)N(CCc2ccccc2)CC(=O)NC2CC2)cc1	0	2
Cc1oc(C2CCN(C(=O)c3cc4ccccc4[nH]3)CC2)nc1C(=O)N(C)C	17	-3
O=C(CN(c1cccc(C(F)(F)F)c1)S(=O)(=O)c1ccccc1)Nc1ccc(Cl)cc1	88*	0
COc1cc(CN2CCc3nc(Nc4ccccc4F)ncc3C2)ccc1OC(C)C	11	-3
CCNc1cc(N2CCCC(CCC(=O)Nc3cc(C)ccc3OC)C2)ncn1 (stereo not drawn)	55*	1
COc1ccc2nc3sc(C(=O)Nc4cc(Cl)ccc4OC)cc3cc2c1	25	-2
CCc1nc2nc(C)cc(N3CCN(c4ccc(C)cc4C)CC3)n2n1	63*	-8
O=[N+]([O-])c1ccc(SCc2ccco2)c2cccnc12	100*	-6
Fc1ccc(-c2noc(Cc3nnc(-c4cc(F)cc(F)c4)o3)n2)cc1	-10	-6
Cc1ccc(C2=NN(C(=O)CN3CCC(C(N)=O)CC3)C(c3ccc(C)cc3)C2)cc1 (stereo not drawn)	57*	-9
Cc1nn(Cc2ccc(F)cc2)c(C)c1NC(=O)c1noc2c1CCCCC2	53*	-5
COCCN(CCOC)Cc1c(O)ccc2c1OC(=Cc1cccnc1)C2=O	0	-4
SMILES	mHTT-CaM PPI inh	Pf apPOL block
Cc1ccc(C)c(N2CCN(C(=O)CCCN3C(=O)CCn4nc(C)cc43)CC2)c1	27	-3
O=C(Nc1cc(-c2ccco2)nn1CCO)c1cnccn1	92*	-1
O=C(Nc1ccc(Cl)cc1)C1CC(=O)N(CCc2c[nH]c3ccc(F)cc23)C1 (stereo not drawn)	20	3
CCn1cc(-c2csc(N)n2)cn1	-1	nt
CCOc1ccccc1/C=C1\N=C(c2cccc(Cl)c2Cl)OC1=O	1	6
Cc1ccccc1-c1nc(C2CCN(C(=O)c3ccc(F)c(Cl)c3)CC2)no1	94*	2
O=CNC(c1ccccc1)c1cccc([N+](=O)[O-])c1 (stereo not drawn)	0	0
CCOCCCNC(=O)c1cnn2c(C)c(Cc3ccccc3Br)c(C)nc12	18	-12
Nc1nnc(-c2ccccc2)s1	-8	3
COc1ccccc1C(=O)N1CCc2c(c(C(=O)NCc3ccccc3)nn2C)C1	36	-5
Cc1cccc(N2CC(C(=O)NCc3ccccn3)CC2=O)c1 (stereo not drawn)	61*	-14
CCOc1ccc2c(c1)-c1c(ssc1=S)C(C)(C)N2C	97*	nt
O=C(Nc1cccc2ccc(-n3ccnc3)nc12)c1ccc2c(c1)OCO2	-10	0
O=C(c1ccc(C(F)(F)F)cc1)N1CCC(n2c(-c3ccoc3)nc3cccnc32)C1 (stereo not drawn)	86*	3
COc1ccc(NC(=O)C2CC(c3cc(OC)c(OC)c(OC)c3)=NO2)cc1OC (stereo not drawn)	46	-5
Cc1c(Cl)cccc1NC(=O)C(=O)NCC(O)c1ccc(C(F)(F)F)cc1 (stereo not drawn)	-15	-5
S=c1sc2c(N3CCc4ccccc43)ncnc2n1-c1ccccc1	-2	nt
CC(C)CN1CCn2cc(C(=O)N3CCN(c4ccc(F)cc4)CC3)nc2C1	91*	-5
O=C(OCc1cn([C@H]2C[C@H](c3ccc(Cl)cc3)N(Cc3cccs3)C[C@@H]2O)nn1)c1ccccc1	34	-2
O=C(O)c1cnn2cccnc12	9	-1
CC(C)C(=O)NCCc1csc(C2CCCN(C(=O)C3CC3)C2)n1 (stereo not drawn)	-3	-5
O=C(Cc1nc(-c2ccccc2)n[nH]1)Nc1ccccc1	-2	-5
O=C(Cc1ccccc1)NCCc1nc2ccccc2[nH]1	8	-5
CCc1noc(-c2cccnc2N2CCCN(C(=O)c3cccc(OC)c3)CC2)n1	-2	-2
C1CCCN(C2CCN(C3CC4CCC3C4)CC2)CC1 (stereo not drawn)	81*	-7
SMILES	mHTT-CaM PPI inh	Pf apPOL block
O=C(Cc1cccs1)N1CCN(c2nnc3ccccn23)CC1	8	0
O=C(CN1C(=O)C(c2ccccc2)=NC12CCCCC2)Nc1cccc(Cl)c1	89*	-11
Cc1ccc(C)c(C2=NN(C(=O)CN3CCOCC3)C(c3ccccc3C)C2)c1 (stereo not drawn)	85*	-4
O=C(c1n[nH]c2c1CCCCCC2)N1CCc2c(nc3cc(-c4ccccc4)[nH]n3c2=O)C1	19	0
Cc1ccc2[nH]c3c(c2c1)CCCC3NCc1ccc(F)cc1 (stereo not drawn)	57*	16
O=C(NCc1ccccn1)c1ccc2c(c1)OCO2	100*	-1
Cc1ccc2c(c1)/C(=C/c1ccccc1Cl)C(=O)N2	16	-3
O=C1C(=Cc2ccncc2)Oc2cc(OCc3ccccc3)ccc21	27	-8
COc1ccc(Cl)cc1NCN1C(=O)S/C(=C\c2ccc(F)cc2)C1=O	7	-11
O=[N+]([O-])c1cc(Cl)ccc1NCCNS(=O)(=O)c1ccccc1	41	-1
COc1ccccc1C1C2=C(CC(C)(C)CC2=O)Nc2nc(-c3cccc(Cl)c3)nn21 (stereo not drawn)	70*	-3
Cc1cc(Cl)ccc1-n1c(CCC(=O)O)ccc1-c1cccs1	68*	-9
Cc1ccc(NC(=O)Cn2c(C(C)C)nc3c(c2=O)CN(Cc2ccccc2)CC3)c(F)c1	-1	-2
COc1cccc(CNC(=O)c2cc(-c3cccnc3)nc3ccccc23)c1	39	-21
O=[N+]([O-])c1ccc2cc(Br)c3ccccc3c2c1	nt	2
CC(=O)Nc1nonc1N1C(=N)S/C(=C\c2ccc(-c3ccccc3F)o2)C1=O	15	0
COc1ccccc1/C=C/C1=NC(=C\c2cccc(F)c2)/C(=O)O1	10	0
Cc1ccc(S(=O)(=O)N2CCc3nc(NC(=O)c4cc(C)cc(C)c4)sc3C2)cc1	25	-3
O=C(NC1CC(=O)N(Cc2ccccc2)C1)c1cnccn1 (stereo not drawn)	-6	-1
C=CCN1C(=O)C2(NC(CC(C)C)C3C(=O)N(Cc4ccccc4)C(=O)C32)c2ccccc21 (stereo not drawn)	17	-2
COc1ccccc1NC(=O)c1cc(S(=O)(=O)NCCc2ccc(Cl)cc2)ccc1F	-2	-4
Oc1ccc(/C=N/Nc2nccnc2Cl)c(O)c1	+	nt
CC(=O)OC1C(C2COC(C)(C)O2)OC2OC(C)(C)OC21 (stereo not drawn)	nt	-2
COc1ccc(NS(=O)(=O)c2ccc3[nH]c4c(c3c2)CCCCC4)cc1	57*	-2
Cc1cccc(C2NC(=O)c3c(sc(C)c3C)N2)c1O (stereo not drawn)	33	0
Cc1[nH]c2ccccc2c1SCCNC(=O)C(C)(C)Oc1ccc(Cl)cc1	98*	1
